Measurements taken from the supplement of paper PMC12669032.
A number with no mark means an inactive call.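 How the source made its calls: active = AUC reduced over 20% with Padj below 0.05 in at least 2 of 3 replicates; inactive = otherwise.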

How the values were obtained:
Roseburia intestinalis = test: growth AUC relative to DMSO control (median of replicates) (fraction); higher = more growth (less inhibition), active = hit call of the paper; settings: 20 µM; 24 h
Outline: (§1)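 For each compound at 20 µM (1% DMSO), gut bacterial monocultures seeded at OD600 0.05 grew anaerobically in mGAM at 37 °C in round-bottom 96-well plates. Hourly OD600 readings over 24 h gave growth curves whose minimum OD was set to 0. Area under these curves was normalised to the plate median of solvent-only wells, or to row and column medians on the industrial chemical plate. Values are medians of three biological replicates grown on separate days.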

Streptococcus salivarius = test: as above; settings: 20 µM; 24 h
Outline: as §1

| SMILES | growth AUC (Roseburia intestinalis) | growth AUC (Streptococcus salivarius) |
| --- | --- | --- |
| Clc1ccc(C2(Cn3cncn3)CC(Br)CO2)c(Cl)c1 (configuration not stated) | 0.99 | 0.988 |
| CC(=O)O.CC(=O)O.CC(=O)O.NC(N)=NCCCCCCCCNCCCCCCCCN=C(N)N | 0.029 (active) | 0.454 (active) |
| O=c1ccc(=O)[nH][nH]1 | 1.01 | 0.965 |
| COP1(=S)OCc2ccccc2O1 (configuration not stated) | 0.943 | 1.01 |
| O=C(Nc1ccccc1)Nc1ccnc(Cl)c1 | 0.896 | 0.844 |
| CNC(=O)/C(=N/OC)c1ccccc1Oc1ccccc1 | 1.04 | 0.989 |
| O=c1oc2ccccc2c(O)c1C1CC(c2ccc(-c3ccc(Br)cc3)cc2)Cc2ccccc21 (configuration not stated) | 0.345 (active) | 0.393 (active) |
| CCSC(C)CC1CC(=O)C(/C(CC)=N/OC/C=C/Cl)=C(O)C1 (mixture of isomers) | 1.01 | 0.919 |
| Oc1ccc(Cl)cc1Cl | 0.907 | 0.901 |
| N#CC(CCc1ccc(Cl)cc1)(Cn1cncn1)c1ccccc1 (configuration not stated) | 0.911 | 0.934 |
| O=c1oc2ccccc2c(O)c1C1CC(c2ccc(-c3ccccc3)cc2)Cc2ccccc21 (configuration not stated) | 0.711 (active) | 0.709 (active) |
| CP(=O)(O)CC(=O)O | 1.09 | 0.998 |
| COP(=S)(Oc1cc(Cl)c(Br)cc1Cl)c1ccccc1 (configuration not stated) | 1.04 | 1.05 |
| CS(=O)(=O)c1cc(C(F)(F)F)ccc1C(=O)c1cnoc1C1CC1 | 1.03 | 1.01 |
| CC(C)(C)C(=O)C(Oc1ccc(Cl)cc1)n1cncn1 (configuration not stated) | 1.03 | 1.01 |
| CNC(=O)Oc1ccccc1OC(CCl)OC (configuration not stated) | 0.961 | 0.996 |
